The text below walks through data of PubChem BioAssay (NCATS).

Values joined by “and” are separate entries in the source; they are usually repeats but may differ in a detail not shown here. Identical values can stand only once. Values without a mark were called inactive. Records with an inconclusive call do not appear. Active and inactive are the calls of the source. Unless noted, the call rests on the fitted dose curve; in most records, active means well fitted curve in the direction sought with a large enough effect; inconclusive means small, poorly fitted or top-dose-only effect, or another doubt; inactive means no such curve, though single readings can be large; an effect the other way counts as inactive or inconclusive.

Assay [1] has as its target Cytochrome P450 2C9 (Homo sapiens) (UniProt P11712). The experiment in a line: qHTS Assay for Inhibitors and Substrates of Cytochrome P450 2C9 (AID 883). Further: nearly all actives have a fitted effect of over 60% in size. Further: potency means the concentration at half of the fitted maximal effect. The procedure, abridged: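 CYP2C9 deoxyluciferin hydroxylation, 37C, 60 min with NADPH regeneration; 10nM enzyme, 100uM Luciferin-H (KM). Glo detection reagent stopped reaction; luminescence normalized to sulphaphenazole (57uM) full inhibition.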
A general note: In qHTS, concentration-response curves come from the screen itself.

Assay [2] is described as follows: Cell Viability - HepG2 (AID 433; calls by dose curve;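 further: potency means the concentration at half of the fitted maximal effect; cells exposed to compound for 40 hours; potency for ATP loss meaning cytotoxicity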). The note with it: qHTS. In a few lines: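 Cytotoxicity read as ATP loss (CellTiter-Glo luminescence) after 40 hr compound exposure of HepG2, 1500 cells/well, 37 °C. AC50 by Hill equation; 0% set by DMSO, 100% inhibition by 100 uM tamoxifen.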
Assay [3] is described as follows: Cell Viability - MRC5 (AID 434; calls by dose curve;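 further: potency means the concentration at half of the fitted maximal effect; cells exposed to compound for 40 hours at 37 °C; potency reflects cytotoxicity seen as loss of intracellular ATP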). The note with it: MRC5 lung fibroblast viability, qHTS. In a few lines:
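MRC5 normal human lung fibroblasts (1500/well) were treated with compounds for 40 hr at 37 °C in complete medium, and viable cells were measured as intracellular ATP by CellTiter-Glo luminescence. AC50 came from Hill fits, normalized to DMSO and 100 uM tamoxifen.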

Assay [4] is described as follows: Cell Viability - NIH 3T3 (AID 541).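 Further: cells exposed to compound for 40 hours; plate controls were DMSO alone for no effect and tamoxifen positive control for full effect; nearly all actives have a fitted effect of over 25% in size.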 The note with it: NIH 3T3 cell viability, qHTS; activity change, negative = cytotoxicity: at 92.2 µM (top of the series). The procedure, abridged: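 NIH 3T3 mouse embryo fibroblasts (1000 cells/well) were plated in complete medium and treated with compound for 40 hr at 37 °C. Viability was read as intracellular ATP by CellTiter-Glo luminescence; AC50 values came from Hill-equation fits of concentration-response data.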

A short description of assay [5]: Cell Viability - Renal Proximal Tubule (AID 545).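 Further: cells exposed to compound for 40 hours; nearly all actives have a fitted effect of over 40% in size.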 The note with it: renal proximal tubule cells viability; at 91.7 µM (top of the series), primary cells of rat origin unless noted. The procedure, abridged:
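Viability taken as intracellular ATP (CellTiter-Glo luminescence) after 40 hr, 37 °C compound treatment of primary proximal tubule cells from rat kidney, 1000 cells/well; Hill-equation fits of qHTS concentration-response data gave AC50.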

Assay [6] is described as follows: Cellular Toxicity (caspase-3) SHSY5Y (AID 657). The procedure, abridged:
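Luminescent Caspase-Glo 3/7 read-out, 1 hr room temperature, follows 16 hours of compound treatment of SH-SY5Y cells at 37 °C. Normalization: DMSO basal, 10 uM staurosporine as 100%; AC50 values from Hill-equation concentration-response fits.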

Assay [7] can be described thus: Cellular Toxicity (caspase-3) Mesangial (AID 660).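 Further: cells exposed to compound for 16 h before the caspase read.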 The procedure, abridged:
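Human renal glomerular mesangial cells (1000/well) were treated with compounds for 16 h at 37 °C in complete medium, then caspase 3/7 activity was read by Caspase-Glo luminescence. Data were normalized to DMSO and 100 uM tamoxifen; AC50 from Hill fits.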

Assay [8] in a line: Cellular Toxicity (caspase-3) SK-N-SH (AID 661). In a few lines:
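SK-N-SH human neuroblastoma cells (1500/well) were treated with compounds for 16 hr at 37 °C in complete medium; caspase 3/7 activity was read by Caspase-Glo luminescence. AC50 came from Hill fits of data normalized to DMSO and 10 uM staurosporine.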

Assay [9] is described as follows: Cellular Toxicity (caspase-3) H-4-II-E (AID 663).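 Further: cells exposed to compound for 16 hr before readout; 0% = DMSO basal and 100% = 100 µM tamoxifen.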 In a few lines:
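Luminescence from caspase-cleaved aminoluciferin substrate, read 20 min after reagent addition, reports caspase 3/7 activation in rat H-4-II-E cells after 16 hr compound exposure. Normalized to DMSO (basal) and 100 uM tamoxifen (100%); AC50 from Hill fits.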

Assay [10] in a line: Cellular Toxicity (caspase-3) NIH 3T3 (AID 666).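 Further: 0% = DMSO basal and 100% = 100 µM tamoxifen stimulation.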 The procedure, abridged:
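Mouse NIH 3T3 fibroblasts (1000 cells/well) were treated with compound for 16 hr at 37°C in complete medium; caspase-3/7 activity was read by Caspase-Glo luminescence. Normalized to DMSO and 100 uM tamoxifen; AC50 from Hill fits.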

A short description of assay [11]: Cellular Toxicity (caspase-3) Renal Proximal Tubule (AID 667).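 Further: cells exposed to compound for 16 hours at 37 °C before detection.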 The note with it: renal proximal tubule cells; at 91.7 µM (top of the series), primary cells freshly taken from rat, solvent-only wells 0%, staurosporine 100% unless noted. In a few lines: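 Caspase 3/7 activation measured by luminescent aminoluciferin release in primary rat proximal tubule cells after 16 hr compound exposure at 37 °C. AC50 from Hill-fitted concentration-response, scaled between DMSO and 10 uM staurosporine.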

Assay [12] is described as follows: MultiTox-Fluor Cytotoxicity Assay - LYMP1-002 - Live Cells (AID 955). Further: on the % scale 0 is the no-effect control and ±100 the full control effect. In a few lines:
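Human lymphoblastoid LYMP1-002 cells, 2500/well in complete medium, rested 5 hr at 37 C, then exposed to compounds for 16 hr at 37 C. Live-cell protease cleavage of GF-AFC read by fluorescence (Ex/Em 405/510) after 60 min at room temperature; AC50 from Hill fits.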

A short description of assay [13]: Cell Viability - LYMP2-025 (AID 976).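 Further: cells exposed to compound for 24 h at 37 °C.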 Further: potency means the concentration at half of the fitted maximal effect.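 On activity change, negative = cytotoxicity: plate controls were DMSO only for no effect and tetraoctylammonium bromide control for full effect.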 The procedure, abridged: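 Human lymphoblastoid LYMP2-025 cells (2500/well) were pre-incubated 5 hr at 37 C, then treated with compounds for 24 hr at 37 C in complete medium. Viability was read as intracellular ATP by CellTiter-Glo luminescence; AC50 from Hill fits.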
Assay [14] deals with Estrogen receptor (Homo sapiens) (UniProt P03372). The experiment in a line: qHTS assay for small molecule antagonists of estrogen receptor alpha signaling (AID 588513; active means well fitted curve in the direction sought with a large enough effect in the signal ratio, with a control signal flat, not every such curve was filed as active; the % refers to the signal ratio; further: on the % scale 0 is the no-effect control and ±100 the full control effect). The procedure, abridged:
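Antagonist mode: inhibition of 0.5 nM 17-beta-estradiol-driven beta-lactamase reporter in HEK 293 ER-alpha-UAS-bla cells, 18 h at 37C, CCF4 readout after 2 h at RT. Normalised to estradiol and DMSO; titration fitted to Hill.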

In assay [15] the target is Glucocorticoid receptor (Homo sapiens) (UniProt P04150). The experiment in a line: qHTS assay for small molecule agonists of glucocorticoid receptor signaling (AID 588532; active means well fitted curve in the direction sought with a large enough effect in the signal ratio, with a control signal flat; the % refers to the signal ratio;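 further: 100% = dexamethasone at 0.1 µM and 0% = DMSO only wells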). The note with it: HeLa MMTV-bla, beta-lactamase ratio, agonist, 18 h; active compounds read high; percent of dexamethasone control, DMSO zero. In a few lines:
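Stimulation of a glucocorticoid response element-driven beta-lactamase gene was measured in HeLa cells. Responses were scaled between DMSO basal and 0.1 uM dexamethasone, then fitted for half-maximal stimulation.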

Assay [16] concerns the target Peroxisome proliferator-activated receptor delta (Homo sapiens) (UniProt Q03181). The experiment in a line: qHTS assay for small molecule agonists of peroxisome proliferator-activated receptor delta signaling (AID 588534; calls by dose curve;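 further: 0% = DMSO basal wells and 100% = positive control agonist at 10 µM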). In a few lines: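 Cell-based beta-lactamase reporter assay run in agonist mode: cells seeded and incubated 5 hrs at 37 C, compounds added and incubated 18 hrs at 37 C. CCF4 dye fluorescence read after 2 hrs at RT; EC50 and efficacy from Hill fits.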

Assay [17] is described as follows: qHTS assay for small molecule activators of the p53 signaling pathway (AID 651743; active means well fitted activation curve with a large enough effect in the signal ratio, not every such curve was filed as active; the % refers to the signal ratio; further: % of control where 0% means no effect). The note with it: HCT-116 p53RE-bla, beta-lactamase FRET ratio, 16 h; activation: active compounds read high. In a few lines: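 p53RE-bla HCT-116 cells with a stably integrated beta-lactamase reporter under p53 response elements were plated, rested 5 hours at 37 C/5% CO2, then exposed to compounds in DMSO for 16 hours at 37 C. LiveBLAzer B/G FRET substrate was read after 2 hours at room temperature.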

Assay [18] addresses Peroxisome proliferator-activated receptor alpha (Homo sapiens) (UniProt Q07869). The experiment in a line: qHTS assay for small molecule agonists of the peroxisome proliferator-activated receptor alpha (PPARalpha) signaling pathway (AID 651778). Further: % of control where 0% means no effect. The note with it: PathHunter PPARalpha complementation, chemiluminescence, 6 h; active compounds read high. The procedure, abridged: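 Cells plated at 2,000/well and held overnight at 37 C, 5% CO2, then compound added by pin tool for 6 hr; after PathHunter detection reagent and 60 min at room temperature, chemiluminescence from enzyme complementation was read.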

The nature of assay [19]: qHTS assay for cell viability of the p53RE-bla HCT-116 cell line (AID 743292). Further: on the % scale 0 is the no-effect control and ±100 the full control effect; nearly all actives have a fitted effect of over 55% in size. In a few lines: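 After plating at 4,000 cells per well and a 5 h rest at 37 C, HCT-116 cells carrying p53RE-bla received test chemicals in DMSO. Sixteen hours later at 37 C, CellTiter-Glo was added and luminescence recorded following 30 min at room temperature.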
A short description of assay [20]: qHTS Assay for Identification of Small Molecule Agonists for Thrombopoietin (TPO) Signaling Pathway (AID 917). Further: on the % scale 0 is the no-effect control and ±100 the full control effect. The procedure, abridged: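 Reporter: GpIIb promoter–luciferase in murine Ba/F3 expressing human TPO receptor. Pre-starved of IL-3 overnight; compounds with 26 pM TPO, 24 hrs, 37 C/5% CO2; luminescence read.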

Peroxisome proliferator-activated receptor delta (Homo sapiens), sequence (Q03181 whole entry, looked up): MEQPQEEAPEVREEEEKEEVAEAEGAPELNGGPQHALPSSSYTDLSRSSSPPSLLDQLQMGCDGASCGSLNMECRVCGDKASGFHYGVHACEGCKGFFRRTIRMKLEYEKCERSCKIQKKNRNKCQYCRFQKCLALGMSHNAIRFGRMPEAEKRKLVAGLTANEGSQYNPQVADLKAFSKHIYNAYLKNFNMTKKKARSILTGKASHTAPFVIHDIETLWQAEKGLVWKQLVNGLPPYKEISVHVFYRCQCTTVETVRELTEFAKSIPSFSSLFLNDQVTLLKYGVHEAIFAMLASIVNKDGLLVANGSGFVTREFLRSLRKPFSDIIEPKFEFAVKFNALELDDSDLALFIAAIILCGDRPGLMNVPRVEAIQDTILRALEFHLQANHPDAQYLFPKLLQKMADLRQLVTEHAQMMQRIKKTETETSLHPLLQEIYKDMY
Peroxisome proliferator-activated receptor alpha (Homo sapiens), sequence (Q07869 whole entry, looked up): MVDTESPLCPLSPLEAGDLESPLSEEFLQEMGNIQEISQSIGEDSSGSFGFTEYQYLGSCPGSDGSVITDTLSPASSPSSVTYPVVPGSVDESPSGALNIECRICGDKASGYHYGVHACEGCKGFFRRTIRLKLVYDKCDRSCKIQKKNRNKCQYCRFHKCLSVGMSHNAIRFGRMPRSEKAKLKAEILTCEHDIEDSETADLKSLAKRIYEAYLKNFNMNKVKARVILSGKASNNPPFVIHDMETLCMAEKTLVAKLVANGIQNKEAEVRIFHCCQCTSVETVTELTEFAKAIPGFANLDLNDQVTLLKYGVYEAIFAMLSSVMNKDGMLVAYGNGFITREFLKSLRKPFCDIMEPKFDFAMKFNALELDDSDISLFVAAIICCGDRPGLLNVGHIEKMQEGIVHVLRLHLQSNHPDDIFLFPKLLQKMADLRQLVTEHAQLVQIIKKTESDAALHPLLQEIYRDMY
Estrogen receptor (Homo sapiens), sequence (P03372 whole entry, looked up): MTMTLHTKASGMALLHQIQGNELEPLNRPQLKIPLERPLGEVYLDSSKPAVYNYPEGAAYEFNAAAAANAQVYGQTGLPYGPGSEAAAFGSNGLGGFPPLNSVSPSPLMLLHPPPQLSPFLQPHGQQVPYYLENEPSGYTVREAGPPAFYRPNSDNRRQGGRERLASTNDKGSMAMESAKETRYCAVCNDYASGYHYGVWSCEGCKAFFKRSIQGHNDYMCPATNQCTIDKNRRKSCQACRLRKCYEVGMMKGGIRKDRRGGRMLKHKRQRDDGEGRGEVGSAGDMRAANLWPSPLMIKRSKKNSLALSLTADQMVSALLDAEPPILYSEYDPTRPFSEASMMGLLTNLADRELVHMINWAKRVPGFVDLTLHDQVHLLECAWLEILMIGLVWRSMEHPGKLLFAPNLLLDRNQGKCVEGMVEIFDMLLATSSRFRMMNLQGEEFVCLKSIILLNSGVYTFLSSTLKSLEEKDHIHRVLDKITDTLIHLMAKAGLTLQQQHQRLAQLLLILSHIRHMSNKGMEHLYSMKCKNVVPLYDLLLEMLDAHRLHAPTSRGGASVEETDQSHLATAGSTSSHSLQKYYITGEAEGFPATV
Glucocorticoid receptor (Homo sapiens), sequence (P04150 whole entry, looked up): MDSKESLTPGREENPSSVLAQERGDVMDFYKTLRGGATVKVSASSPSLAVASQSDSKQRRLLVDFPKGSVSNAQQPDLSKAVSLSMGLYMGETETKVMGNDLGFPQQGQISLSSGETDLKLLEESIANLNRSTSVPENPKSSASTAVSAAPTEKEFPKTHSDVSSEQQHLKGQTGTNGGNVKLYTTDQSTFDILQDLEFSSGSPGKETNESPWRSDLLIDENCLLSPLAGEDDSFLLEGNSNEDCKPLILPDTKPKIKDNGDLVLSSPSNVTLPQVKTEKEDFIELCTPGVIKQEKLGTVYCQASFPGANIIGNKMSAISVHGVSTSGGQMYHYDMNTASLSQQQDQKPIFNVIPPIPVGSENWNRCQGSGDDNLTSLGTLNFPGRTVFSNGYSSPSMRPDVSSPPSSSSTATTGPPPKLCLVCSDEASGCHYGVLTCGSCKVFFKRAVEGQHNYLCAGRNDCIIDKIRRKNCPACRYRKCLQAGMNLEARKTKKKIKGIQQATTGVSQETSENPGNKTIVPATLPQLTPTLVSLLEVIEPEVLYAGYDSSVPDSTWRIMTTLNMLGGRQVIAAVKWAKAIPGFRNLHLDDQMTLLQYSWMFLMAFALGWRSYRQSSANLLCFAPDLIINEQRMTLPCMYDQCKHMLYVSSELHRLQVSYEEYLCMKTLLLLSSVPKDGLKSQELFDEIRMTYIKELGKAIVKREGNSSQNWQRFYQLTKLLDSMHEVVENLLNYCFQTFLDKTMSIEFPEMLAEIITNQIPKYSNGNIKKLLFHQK
Cytochrome P450 2C9 (Homo sapiens), sequence (P11712 whole entry, looked up): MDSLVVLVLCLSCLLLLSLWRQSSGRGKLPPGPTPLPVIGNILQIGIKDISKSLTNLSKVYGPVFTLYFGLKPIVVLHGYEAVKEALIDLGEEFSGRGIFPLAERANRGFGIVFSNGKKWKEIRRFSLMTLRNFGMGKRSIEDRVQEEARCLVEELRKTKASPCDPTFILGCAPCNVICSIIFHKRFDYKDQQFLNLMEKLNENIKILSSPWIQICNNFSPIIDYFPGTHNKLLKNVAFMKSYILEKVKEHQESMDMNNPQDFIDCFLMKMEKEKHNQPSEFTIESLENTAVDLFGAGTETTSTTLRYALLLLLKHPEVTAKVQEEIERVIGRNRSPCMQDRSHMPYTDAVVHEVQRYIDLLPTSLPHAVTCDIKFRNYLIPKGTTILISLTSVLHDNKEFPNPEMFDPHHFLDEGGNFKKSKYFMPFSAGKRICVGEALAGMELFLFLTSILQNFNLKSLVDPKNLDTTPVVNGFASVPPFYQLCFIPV

Consider `CC(C)c1c(CN(C)[C@@H](C)Cc2ccccc2)n(C)n(-c2ccccc2)c1=O`, for which the Potency in assay [1] is 7.94 µM (active).
Consider `CCNc1nc(Cl)nc(NC(C)C)n1`, for which the Potency in assay [2] and in assay [3] was over 92 µM each time. The activity change, negative = cytotoxicity in assay [4] is -18.4%; in [5], -6.93% [at 91.7 µM]. Further, the call in assay [6], in assay [7], in assay [8], in [9], in [10] and in assay [12] was inactive. The result in [16] was inactive. In addition, the caspase-3 activation in assay [11] was -3.87% [at 91.7 µM]. Besides, the Potency result in [13], in assay [14] and in assay [19] was “inactive” in each case. The activation in assay [15] is -2.38% and -6.25%; in assay [17], -2.86% and -1.26%. Also, the max response in [18] is 3.27% and 0.807%.
For `CCC[C@@](C)(COC(N)=O)COC(=O)NC(C)C`, the Potency result in [1] was “inactive”.
In the case of `COc1ccc2c(c1OC)C(=O)O[C@H]2[C@H]1c2cc3c(cc2CCN1C)OCO3`, in assay [1], the Potency is 3.98 µM (active).
As for `C[C@@]12CC[C@H]3[C@@H](CC[C@@H]4C[C@H]5S[C@H]5C[C@]43C)[C@H]1CC[C@H]2O`, the Potency in assay [1] was 0.005 µM (active).
As to `CCc1cccc(CC)c1N(COC)C(=O)CCl`, in assay [2], the Potency is over 92 µM. In [4], the activity change, negative = cytotoxicity is -147% (active). The call in assay [6], in assay [7], in assay [8], in assay [9], in assay [10] and in assay [12] was inactive. Moreover, the compound was called inactive in assay [16]. The caspase-3 activation in assay [11] was 1.3%. Besides, the Potency result in assay [13], in [14] and in assay [19] was “inactive” each time. For the same compound, the activation in [15] was 0.967% and -3.2%. Moreover, the max response in [18] was -2.24% and -0.952%.
Take `CNC(=O)O/N=C/C(C)(C)SC`: the Potency in assay [2] and in assay [3] was over 92 µM in each case. Besides, the activity change, negative = cytotoxicity in [4] is -9.42%; in [5], -3.02% [at 91.7 µM]. The compound was called inactive in assay [6], in [7], in assay [8], in [9], in assay [10] and in assay [12]. For the same compound, in [16], the outcome was inactive. For the same compound, the caspase-3 activation in assay [11] was -0.514% [at 91.7 µM]. Also, the Potency entry in [13], in assay [14] and in [19] was “inactive” each time. Further, the activation is -4.75% and -0.357% and -10.4% in [15]; -1.27% and -5.37% and -5.16% in [17]. Further, the max response in [18] is 4.62% and -1.35% and -3.37%.
For the compound `CS(=N)(=O)CC[C@@H](N)C(=O)O` (stereo partly drawn), in assay [20], the result was inactive.
Take `C=CCc1ccc(OC)cc1`: the Potency in assay [2] and in assay [3] was over 92 µM in each case. Also, the activity change, negative = cytotoxicity in [4] was 3.06%; in assay [5] it was -9.51% [at 91.7 µM]. In addition, the outcome in assay [6], in [7], in assay [8], in [9], in [10] and in assay [12] was inactive. Moreover, the call in [16] was inactive. In assay [11], the caspase-3 activation is 1.25% [at 91.7 µM]. In addition, the Potency entry in assay [13] and in assay [19] was “inactive” in each case. For the same compound, the max response in assay [18] was 0.294%.
For `C#CCN(C)[C@@H](C)Cc1ccccc1`, the compound was called inactive in assay [20].
As to `ClC1=C(Cl)C2(Cl)C3C4C=CC(C4)C3C1(Cl)C2(Cl)Cl` (stereo not drawn), the Potency is over 92 µM in assay [2], over 92 µM in assay [3] and 50.1 µM (active) in assay [13]. Besides, the activity change, negative = cytotoxicity in assay [4] is -10.7%; in [5] it was 4.94% [at 91.7 µM]. Moreover, the compound was called inactive in [6], in [7], in assay [8], in assay [9], in [10] and in [12]. In addition, the outcome in assay [16] was inactive. In assay [11], the caspase-3 activation is -0.505% [at 91.7 µM]. The Potency result in assay [14] was “inactive”. For the same compound, the activation was 16.6% in assay [15] and 0.0105% in assay [17].
